According to PubChem BioAssay (NCI):
The panel holds about 79,000 compounds, 15% with a hit somewhere; the sample as a whole holds those more often. No stated cut-off is given here; in the data, active means growth inhibition above about 70%; inactive means the rest.

What was measured:
[1] = NCI Yeast Anticancer Drug Screen. Data for the rad50 strain (AID 155);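 further: 0% = growth of vehicle-only cultures of the same strain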; details: S. cerevisiae rad50 strain growth inhibition; at 50.0 µM; active compounds read high
Procedure, shortened: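 Vehicle-treated cultures provide the reference for the growth inhibition reported for compound-exposed, repair-deficient yeast.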

[2] = NCI Yeast Anticancer Drug Screen. Data for the mec2-1 strain (AID 157); details: S. cerevisiae mec2-1 strain, at 50.0 µM, active compounds read high
Procedure, shortened: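 Test agents were screened against the mec2-1 yeast strain, with defined DNA repair or cell cycle alteration. Growth was scored as inhibition against vehicle-only controls.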

[3] = NCI Yeast Anticancer Drug Screen. Data for the sgs1 mgt1 strain (AID 161);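 further: 0% = growth of cultures given vehicle only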; details: S. cerevisiae sgs1 mgt1 strain, at 50.0 µM, active compounds read high
Procedure, shortened: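 Mutant yeast exposed to compound; growth scored against vehicle-only wells.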

[4] = NCI Yeast Anticancer Drug Screen. Data for the cln2 rad14 strain (AID 165);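 further: 0% = growth equal to vehicle treated cultures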; details: S. cerevisiae cln2 rad14 strain, at 50.0 µM, active compounds read high
Procedure, shortened: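 Growth of compound-exposed yeast (cln2 rad14 genotype) measured and expressed as inhibition relative to vehicle.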

[5] = NCI Yeast Anticancer Drug Screen. Data for the bub3 strain (AID 167); details: S. cerevisiae bub3 mutant strain, at 50.0 µM, active compounds read high
Procedure, shortened: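 Mutant yeast screening strain plus compound; vehicle-treated cultures serve as the 0% inhibition reference.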

[6] = NCI Yeast Anticancer Drug Screen. Data for the mlh1 rad18 strain (AID 175); details: S. cerevisiae mlh1 rad18 strain growth inhibition; at 50.0 µM; active compounds read high
Procedure, shortened: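 In this whole-cell yeast screen, a strain with altered DNA damage repair is challenged with compound, and its growth is measured against matched vehicle-treated controls.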

Measured: growth inhibition

CC(=O)Oc1ccc(/C=C/c2ccccn2)cc1
inactive: [1] 6.6% | [2] -1.75% | [3] -1.5% | [4] -55.1% | [5] 3.75% | [6] 15.3%

O=C(O)c1ccccc1-c1ccccc1C(=O)O
inactive: [1] -3.95% | [2] -9.6% | [3] -10.9% | [4] -41.2% | [5] -1.8% | [6] 9%

CCCCCCCCOC(=O)Nc1cccc2ccccc12
inactive: [1] -12.8% | [2] -11.2% | [3] -2.6% | [4] -39.7% | [5] -4.35% | [6] -9.2%

CCOC(=O)c1nc2c(n(O)c1=N)CCC/C2=N\O
inactive: [1] 4.1% | [2] -1.6% | [3] -8.8% | [4] 14.2% | [5] 3.8% | [6] 5.45%

CC(=O)[CH-]C(=O)c1ccccc1.CC(=O)[CH-]C(=O)c1ccccc1.CC(C)CCCC(C)[C@H]1CCC2[C@@H]3CC=C4C[C@@H]([O-])CC[C@]4(C)C3CC[C@@]21C.CC[O-].[Ti+4] (stereo not given in full)
inactive: [1] 11.2% | [2] 0.05% | [3] 10.2% | [4] -33.9% | [5] 23.2% | [6] 3.85%

O=CNc1cc([N+](=O)[O-])ccc1OCc1ccccc1
inactive: [1] 13.6% | [2] 1.6% | [3] -0.75% | [4] 4.6% | [5] 12.2% | [6] -21.9%

C[C@H]1C[C@](C)(CO)Oc2oc3ccccc3c(=O)c21
inactive: [1] 4.5% | [2] 10.3% | [3] 17.4% | [4] 4.75% | [5] 7.2% | [6] 13.1%

CC(=O)NC1CC(C)(C)NC(C)(C)C1
inactive: [1] -18.6% | [2] -30.2% | [3] 3.45% | [4] 10.5% | [5] 0.5% | [6] -9.25%

C(=C\c1ccc2ccccc2c1)/c1ccc2ccccc2c1
inactive: [1] 6.75% | [2] 25.6% | [3] 16.6% | [4] 63.5% | [5] 6.85% | [6] 31.4%

Cc1ccc(-c2cc(-c3ccccc3)c(C#N)c(=O)[nH]2)cc1
inactive: [1] 16.1% | [2] 9.4% | [3] 12.6% | [4] 8.55% | [5] 3.8% | [6] 25.6%

O=C(O)c1ccccc1-c1ccccc1C(=O)Nc1ccc2c(c1)[nH]c(=O)c1ccccc12
inactive: [1] -13.8% | [2] -3.85% | [3] -21.8% | [4] 46.9% | [5] -15.8% | [6] -22.3%

Cc1ccc(S(=O)(=O)Nc2ccccc2C(=O)c2ccc(C)c(C)c2)cc1
inactive: [1] 4.1% | [2] -7.15% | [3] -9.9% | [4] -41% | [5] -40.9% | [6] 23.9%

CN1[C@@H]2C[C@@H](OC(=O)[C@H](CO)c3ccccc3)C[C@H]1[C@@H]1O[C@@H]12
inactive: [1] -1.3% | [2] 2.4% | [3] -33.7% | [4] -20.4% | [5] -10.3% | [6] 5.6%

O=C(O)/C=C/C(=O)Nc1cccc(C(F)(F)F)c1
inactive: [1] -3.5% | [2] 0.35% | [3] -17.5% | [4] -6.85% | [5] -15.7% | [6] -9.7%

CCN(Cc1ccc(CN(CC)C(=O)c2c(-c3ccccc3)noc2C)cc1)C(=O)c1c(-c2ccccc2)noc1C
inactive: [1] 13.6% | [2] -8.1% | [3] 5.1% | [4] 17.8% | [5] 0.2% | [6] -13.6%

CC(=O)Oc1ccc(C2CC(=O)N(CCN(C)C)C2=O)cc1 (stereo not given)
inactive: [1] 0.2% | [2] 30.2% | [3] -0.5% | [4] -6.35% | [5] 14.2% | [6] -2.1%

CC1CCCC(C)C1CO (stereo not given)
inactive: [1] 3.65% | [2] -31.6% | [3] 7.75% | [4] 22.7% | [5] -17.8% | [6] 15.8%

Cc1cccc(C)c1NCC(=O)NN
inactive: [1] 9.5% | [2] 6.05% | [3] 0.85% | [4] -22.9% | [5] 5.85% | [6] 8.55%

COc1cccc(C(=O)c2ccncc2)c1OC
inactive: [1] -10.2% | [2] -4.65% | [3] -5.6% | [4] 4.4% | [5] 1.1% | [6] -4.85%

O=C(O)C1=C(c2ccccc2)C=C(c2ccccc2)C1
inactive: [1] 0% | [2] 0.2% | [3] 12.8% | [4] -33% | [5] 48% | [6] 28.9%
